Compound activity from PubChem.
Only some compounds are listed: those with a hit (about 27% of all), similar ones and a draw of the others.
CYP2C9 activ: activators of human CYP2C9; P11712; recombinant CYP2C9, luciferin-H conversion, luminescence; stronger effect = higher value; factor 1 = untreated enzyme, 0 = blocked; activation factor at 5 µM; 96,000 compounds, 1.4% hits; AID 1024;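 active means activation factor of 2 or more for CYP2C9 at a 5 µM dose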
CYP2C19 inhib: inhibitors of human CYP2C19; P33261; CYP2C19 Supersomes, luciferin-H EGE luminescence, 30 min; inhibition, % at 5 µM; 96,000 compounds, 21% hits; AID 778;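 active means CYP2C19 inhibition above a set limit at 5 µM in the primary screen, cut at about 50% in these data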
Target sequence (P33261 whole entry, looked up): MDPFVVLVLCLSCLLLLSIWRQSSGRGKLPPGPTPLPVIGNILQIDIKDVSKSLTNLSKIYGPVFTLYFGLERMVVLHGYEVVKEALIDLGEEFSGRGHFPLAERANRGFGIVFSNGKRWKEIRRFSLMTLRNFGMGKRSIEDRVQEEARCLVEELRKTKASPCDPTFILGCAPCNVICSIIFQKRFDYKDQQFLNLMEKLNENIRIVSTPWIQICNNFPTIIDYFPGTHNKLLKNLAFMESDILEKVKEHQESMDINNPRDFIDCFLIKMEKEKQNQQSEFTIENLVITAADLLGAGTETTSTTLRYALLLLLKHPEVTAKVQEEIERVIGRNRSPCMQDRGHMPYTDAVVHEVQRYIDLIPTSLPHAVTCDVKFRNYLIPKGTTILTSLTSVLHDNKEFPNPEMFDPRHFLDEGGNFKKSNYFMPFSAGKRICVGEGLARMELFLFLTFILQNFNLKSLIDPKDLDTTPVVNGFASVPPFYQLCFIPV
CYP2C19 act: cytochrome P450 2C19 (human) activation. P33261. recombinant CYP2C19, luciferin-H EGE luminescence; stronger effect = higher value; 0 = fully inhibited enzyme, 1 = untreated enzyme. activation factor at 5 µM. 96,000 tested, under 10 active;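 active means activation factor of at least 2 at 5 µM in the primary screen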
sEH act: soluble epoxide hydrolase (human) activation; 91,000 compounds, 0.04% hits; P34913; activation, % at 2 µM; purified human sEH enzymatic activity, activator screen; AID 717; in the data active means activation above about 37%
sEH inh: inhibitors of human soluble epoxide hydrolase; P34913; recombinant human sEH enzymatic activity assay; inhibition, % at 2 µM; 91,000 compounds, 0.34% hits; AID 707; in the data active means inhibition above about 80%
CYP2C9 inhib: inhibitors of human CYP2C9; CYP2C9 Supersomes, luciferin-H conversion, luminescence; inhibition, % at 5 µM; 96,000 compounds, 20% hits; AID 777;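 active means blocking of liver enzyme CYP2C9 beyond about 50% at 5 µM, limit read from the data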
A number is an active result; i = inactive; nt = not tested or not shown.

SMILES	CYP2C9 activ	CYP2C19 inhib	CYP2C19 act	sEH act	sEH inh	CYP2C9 inhib
O=C(O)C1C2C=CC(C2)C1C(=O)Nc1ccc(C(=O)N2CCCCC2)c(Cl)c1 (stereo unspecified)	i	i	i	i	i	i
CCc1c(C)nc(N)n2c(SCC(=O)N3CCN(c4ccccc4F)CC3)nnc12	i	i	i	nt	nt	i
CN(CC(=O)Nc1ccccc1Br)Cc1nc2ccccc2c(=O)[nH]1	i	83	i	i	i	81
Cc1cc(C(=O)NC(C)C)on1	i	i	i	i	i	i
O=C1Cc2ccccc2C(=O)N1CCc1ccccc1	i	52	i	i	i	i
Cc1cccc(OCCSc2nnc(-c3ccoc3C)n2C)c1	i	98	i	i	i	58
Cc1ccccc1Cc1c(C)nc2c(C(=O)NCc3ccc4c(c3)OCO4)cnn2c1C	i	i	i	i	i	i
Cc1cc(C(=O)Nc2ccccc2)c(C)o1	i	61.0	i	i	i	i
CCOC(=O)N1CCN(C(=O)CN(c2ccc(OCc3ccccc3)cc2)S(C)(=O)=O)CC1	i	i	i	i	i	i
Oc1ccc(C=Nc2ccc3ncccc3c2)c(O)c1	i	55.8	i	nt	nt	i
O=C(CSc1nnc(Cc2cccs2)n1Cc1ccco1)Nc1ccc(Br)cc1	i	88.8	i	i	i	93.0
O=c1c2ccccc2sn1-c1cc(S(=O)(=O)N2CCOCC2)ccc1N1CCOCC1	i	66	i	i	i	54
CC(=O)Nc1ccc(S(=O)(=O)N2CCCc3ccccc32)cc1	i	i	i	i	i	i
COc1ccnc(Oc2ccc(F)cc2)c1C(=O)N/C=N/OCc1c(Cl)cccc1Cl	i	52.5	i	i	i	74.6
CCOc1ccc(-c2[nH]ncc2-c2ccc(OC)c(OC)c2)c(O)c1	i	84	i	i	i	84
COc1ccc(S(=O)(=O)N2CCc3ccccc3C2)cc1OC	2.4	91	i	i	i	i
O=C(NCc1ccccc1)C1CCCN(C(=O)Nc2ccccc2)C1 (stereo unspecified)	i	66.6	i	i	i	i
Cc1ccc(S(=O)(=O)CCC(=O)N2CCc3ccccc32)cc1	2.2	i	i	i	i	i
CSc1cccc(NC(=O)CN(C)S(=O)(=O)c2ccccc2)c1	i	86.1	i	i	i	i
O=C(/C=C/c1ccco1)NC(=S)NNC(=O)c1ccco1	nt	nt	nt	i	i	nt
CCOc1ccccc1Nc1nc(-c2sc(NC(=O)c3ccco3)nc2C)cs1	i	i	i	i	i	59
CCc1ccc2[nH]c(=O)c(C(c3nnnn3CCOC)N3CCN(c4ccc(F)cc4)CC3)cc2c1 (stereo unspecified)	i	96.0	i	i	i	69.4
CCOC(=O)c1nnn(-c2nonc2N)c1CSc1ccc(C)cc1	i	79	i	i	i	51
O=C(NCc1ccccc1)c1ccc(COCC(F)(F)F)o1	i	85	i	i	i	i
CCOc1ccccc1/C=c1\sc2ncnn2c1=O	2.2	i	i	i	i	i
SMILES	CYP2C9 activ	CYP2C19 inhib	CYP2C19 act	sEH act	sEH inh	CYP2C9 inhib
Cc1ccc(NC(=O)CSc2nnc(Cn3cnc4ccccc43)o2)cc1	i	i	i	i	i	64.7
CCOC(=O)N1CCC(NC(=O)C2CCN(S(=O)(=O)c3c(C)noc3C)CC2)CC1	i	i	i	i	i	i
Cc1cccc(N2CCN(C(=O)C3CCCN(S(=O)(=O)c4c(C)noc4C)C3)CC2)c1C (stereo unspecified)	nt	nt	nt	i	i	nt
Nc1ccc(N2CCN(C(=O)c3ccco3)CC2)cc1	i	i	i	i	i	i
COc1ccc(CNc2ccccc2SC)cc1OC	i	83	i	i	i	i
CCOc1ccc2[nH]c(=O)c(CN(CC3CCCN3CC)C(=O)NCc3ccccc3)cc2c1 (stereo unspecified)	i	i	i	nt	nt	i
CCOC(=O)c1sc(=S)n(-c2ccccc2)c1N	nt	nt	nt	i	i	nt
N/C(=N\OS(=O)(=O)c1ccc(Br)cc1)c1ccncc1	i	i	i	i	i	58
Cc1oc(-c2ccc(Cl)cc2)nc1CN1CCC(C(=O)N2CCc3ccccc3C2)CC1	i	90	i	i	i	i
COc1ccccc1N(CC(=O)NCc1cccnc1)S(C)(=O)=O	i	i	i	i	i	i
CCc1ccc(CCC(=O)Nc2ccc(C)cc2C)o1	i	78.8	i	i	i	i
COc1ccc(CCNC(=O)COc2ccc(S(=O)(=O)NC(C)C)cc2Cl)cc1OC	i	65	i	i	i	86
CCOC(=O)C1CCCN(C(=O)c2cc3c(-c4cccc(OC)c4)nn(C)c3s2)C1 (stereo unspecified)	i	i	i	i	i	68
Cc1ccc2nc(/C(C#N)=C\c3ccc(N4CCCCC4)c([N+](=O)[O-])c3)[nH]c2c1	i	56	i	i	i	59
CCCCCCCOC1(c2ccccc2)OC(=O)c2ccccc21 (stereo unspecified)	i	78	i	i	i	76
Cc1cnc(NC(=O)c2c(O)c3cccc4c3n(c2=O)CCC4)s1	i	i	i	i	i	i
O=C(Nc1nnc(C(F)(F)F)s1)C1COc2ccccc2O1 (stereo unspecified)	i	56	i	i	i	99
COc1ccccc1NC(=O)CNC(=O)c1ccccc1C	i	i	i	i	i	i
CCOC(=O)N1CCN(C(=O)c2oc3ccc(S(=O)(=O)N4CC(C)CC(C)C4)cc3c2C)CC1 (stereo unspecified)	i	60.8	i	i	i	51.3
Cc1c(C(=O)NCc2cccs2)oc2ccccc12	i	i	i	i	i	i
Cc1nc2ccccc2c(=O)n1/N=C/c1ccncc1	i	76	i	i	i	i
O=C(O)CC(=O)Nc1cc(Cl)ccc1O	i	i	i	i	i	i
Nc1nc(Br)c2c(F)cccc2c1-c1ccc(F)cc1	i	i	i	i	i	i
COc1cc(NC(=O)CCN2CCN(Cc3ccccc3)CC2)cc(OC)c1	i	i	i	i	i	i
COc1ccc(OC)c(N)c1	i	i	i	i	i	i
SMILES	CYP2C9 activ	CYP2C19 inhib	CYP2C19 act	sEH act	sEH inh	CYP2C9 inhib
CC(C)c1ccc(/C=c2\sc3nc(-c4ccncc4)nn3c2=O)cc1	i	i	i	i	i	58
COc1ccc(OC)c(C2C(C#N)=C(N)Oc3cc(C)[nH]c(=O)c32)c1 (stereo unspecified)	i	i	i	i	i	i
O=c1cnn(-c2ccccc2)c(-c2ccccc2)c1	i	i	i	i	i	i
CC(=O)c1cc2c(cc1NC(=O)Nc1cccc(Cl)c1)OCCO2	i	i	i	i	i	i
Cn1c(SCC(=O)N2CCN(c3ccccc3)CC2)nnc1-c1ccccc1	i	i	i	i	i	i
NC(=O)C1CCN(C(=O)c2ccco2)CC1	nt	nt	nt	i	i	nt
Nc1ccc(N2CCCCCC2)cc1	i	64	i	i	i	i
CC(/C=N/N1CCN(c2ccccc2)CC1)=C\c1ccco1	i	56.3	i	i	i	i
O=C(c1ccccc1)N1CC(COc2ccccc2)OC(c2ccco2)O1 (stereo unspecified)	i	88	i	nt	nt	i
NC(=O)C1(N2CCCCC2)CCN(C(=O)CCCn2c(=O)[nH]c3ccsc3c2=O)CC1	i	i	i	i	i	i
CC(=O)Nc1ccc(-c2nnc(SCc3ccccc3C#N)n2C)cc1	i	i	i	i	i	i
Clc1ccc2c(NNc3ccccc3Cl)ccnc2c1	i	i	i	i	i	60
